Source: PubChem BioAssay
Sampled rows, rich in hits. Any-hit rate of the full collection: about 19%.
MCF10A rerep – A quantitative high throughput screen for small molecules that induce DNA re-replication in MCF 10a normal breast cells; MCF 10A DNA re-replication, Hoechst nuclear intensity, 48 h; Potency, µM (highest dose often 46.1 µM), without a hit: at the highest dose activity, positive = re-replication, hits mostly activators; 350,000 compounds, 2.9% hits; AID 624296, 2012; also: potency is read from the fitted curve at half-maximal effect; % of control where 0% means no effect; nearly all actives have a fitted effect of over 50% in size
BCR signal inh – qHTS Assay to Find Inhibitors of Chronic Active B-Cell Receptor Signaling | ABC-DLBCL IkBa-CBG/CBR reporter, luminescence ratio, 4 h | Potency, µM (highest dose often 46.1 µM), inactives show at the highest dose activity change, negative = inhibition, most hits filed as inhibitors | 340,000 compounds, 0.05% hits; active = well fitted inhibition curve with a large enough effect in the signal ratio, with a control signal flat, not every such curve was filed as active; inconclusive = small, poorly fitted or top-dose-only effect, or effect the other way, or a change in a side signal; the % refers to the signal ratio;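 also: potency is read from the fitted curve at half-maximal effect; plate controls were basal doxycycline-induced cells for no effect and cells given 10 µM MG132 for full effect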
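TMD8 human ABC-DLBCL cells with doxycycline-inducible IκBα–green luciferase fusion and unfused red luciferase, in 0.5% FBS medium; compounds up to 46 uM, 4 h at 37C. Green/red luminescence ratio, filter-overlap corrected, fitted to concentration-response curves.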
TDP1 cell CPT – qHTS for Inhibitors of human tyrosyl-DNA phosphodiesterase 1 (TDP1): qHTS in cells in presence of CPT; chicken DT40 Tdp1-/-;hTDP1 cells + 20 nM CPT, ATP luminescence, 48 h; Potency, µM (top dose mostly 46.2 µM), for the others: at the top dose activity change, negative = growth inhibition, usual class: inhibitors; 420,000 compounds, 12% hits; also: potency is read from the fitted curve at half-maximal effect; % is scaled to controls: 0 for no effect and ±100 for the full control effect; nearly all actives have a fitted effect of over 55% in size
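Chicken DT40 Tdp1-/- cells complemented with human TDP1, 400 cells/well, exposed to compounds plus 20 nM camptothecin for at least 48 h at 37 C; viability read as ATP content by CellTiter-Glo luminescence.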
IL1B secr inh – qHTS for Inhibitors of Inflammasome Signaling: IL-1-beta AlphaLISA Primary Screen; THP-1 LPS/ATP IL-1B secretion, AlphaLISA, 16 h; stronger effect = lower value; activity change, % at 57.5 µM; 360,000 compounds, 4.7% hits; AID 743279, 2014; in the data active = activity change below about -50%; inconclusive = mostly about -30% to -49%; also: % is scaled to controls: 0 for no effect and ±100 for the full control effect
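Secreted IL-1B measured by AlphaLISA bead assay after 16 h compound exposure of THP-1 cells; compounds (final up to 57.5 uM) added 1 h before LPS (250 ng/mL) and ATP (1.25 mM) stimulation; lower signal means less secretion.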
TDP1 cell noCPT – qHTS for Inhibitors of human tyrosyl-DNA phosphodiesterase 1 (TDP1): qHTS in cells in absence of CPT; DT40 Tdp1-/- hTDP1 cells, no CPT, ATP luminescence, 48 h; Potency, µM (highest dose often 46.2 µM), inactives show top-dose activity change, negative = growth inhibition, most hits filed as inhibitors; 420,000 compounds, 15% hits; AID 686978, 2013; also: potency is read from the fitted curve at half-maximal effect; % is scaled to controls: 0 for no effect and ±100 for the full control effect; nearly all actives have a fitted effect of over 55% in size
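No-CPT arm: Tdp1-/-;hTDP1 DT40 cells (400/well) plus compounds, incubated ≥48 hr at 37 °C. Readout CellTiter-Glo luminescence.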
SW480 rerep – A quantitative high throughput screen for small molecules that induce DNA re-replication in SW480 colon adenocarcinoma cells; SW480 DNA re-replication, Hoechst DNA content imaging, 48 h; Potency, µM (titrated, usually from 46.1 µM), inactives show top-dose re-replication activation, actives largely listed as activators; 340,000 compounds, 1.8% hits; AID 624297, 2012; also: potency is read from the fitted curve at half-maximal effect; % of control where 0% means no effect; nearly all actives have a fitted effect of over 55% in size
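Quantitative HTS format with DMSO vehicle controls; 48 hr drug incubation at 37 C, then 40 min Hoechst staining and scanning imager measurement at 405 nm excitation.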
The depositor's hits bear a star; i = inactive; ? = inconclusive; . = no result given; ! = a repeat was not active; [ ] = another dose, or the depositor's remark. Unless noted, calls follow the shape of the dose curve; as a rule, active = well fitted curve in the direction sought with a large enough effect; inconclusive = small, poorly fitted or top-dose-only effect, or another doubt; inactive = no such curve, though single readings can be large; an effect the other way counts as inactive or inconclusive.

SMILES	MCF10A rerep	BCR signal inh	TDP1 cell CPT	IL1B secr inh	TDP1 cell noCPT	SW480 rerep
CC(=O)c1ccc(-c2ccc(C(=O)N(C)Cc3nc4ccccc4c(=O)[nH]3)o2)cc1	-1%	-4%	?	7	23µM*	-1%
CCOC(=O)N1CCN(S(=O)(=O)c2ccc(OC)c(Cl)c2)CC1	-11%	?	-8%	2	-23%	0%
O=C1CCN(CCc2ccccc2)CCN1[C@H](COc1ccccc1)c1ccccc1	25%	?	15µM*	-3	14µM*	-6%
C[C@H](CO)N1C[C@H](C)[C@@H](CN(C)Cc2ccc(F)cc2)Oc2ncc(Br)cc2C1=O	.	.	-24%	15	?	.
CCOc1cccc(/C=C(/C#N)c2nc3ccccc3[nH]2)c1OCC(=O)O	-2%	6%	15%	21	-4%	4%
CC[C@H](C)[C@H](NC(=O)c1ccccc1)C(=O)NC(CC(=O)O)c1ccc(F)cc1 (some centres undefined)	?	0%	0%	-7	-2%	-12%
CCOC(=O)C(NCCc1ccccc1F)(NC(C)=O)C(F)(F)F (centres undefined)	-1%	-2%	-13%	13	-3%	-9%
COc1ccc(-n2cnc3c(N)nc(N)nc32)cc1	-1%	.	-8%	-4	-19%	1%
CCOC(=O)C(C)OC(=O)C1=C(C)NC(=O)NC1c1ccc2c(c1)OCO2 (centres undefined)	-9%	-1%	3.7µM*	50	4.1µM*	-7%
O=C(OCCN1C(=O)c2cccc3c(N4CCOCC4)ccc(c23)C1=O)c1cccc(Cl)c1	2%	0%	18µM*	-4	8.2µM*	?
Cc1ccc(C(=O)Nc2cccc(-c3nc4ncccc4o3)c2)cc1	?	-1%	-25%	9	?	-22%
O=C(NCc1ccc(Cl)cc1)c1cc(-c2ccco2)on1	-3%	7%	6%	-5	-24%	-8%
Cc1ccc(-n2c(-c3ccc(Br)cc3)nc3c(cnn3-c3ccccc3)c2=O)cc1	.	.	?	.	21µM*	.
O=c1[nH]c(/C=C/c2ccc(OC(F)F)cc2)nc2c1cnn2-c1ccccc1	15µM*	?	?	-56*	?	9.2µM*
Nn1c(SCC(=O)NC2CCCCC2)nnc1-c1ccccc1F	-4%	-2%	-8%	-1	-6%	1%
COc1ccc(-n2nc(C(=O)Nc3ccc(Br)cc3C)c3c4ccccc4n(C)c3c2=O)cc1	.	.	-8%	.	-10%	.
CCOC(=O)CSc1nnc(-c2ccc(OC)cc2)o1	.	.	-16%	.	-11%	.
COc1ccc2[nH]c(=O)c(CN(Cc3ccc4c(c3)OCO4)C(C)=O)cc2c1	0%	-2%	?	-2	-7%	-2%[9.22 µM]
Cc1cccc(N=C2NC(=O)/C(=C/c3cccnc3)S2)c1C	13%	?	?	-7	-27%	13%
COc1ccc(CCNCc2c(C(=O)O)c(C)n(Cc3c(F)cccc3Cl)c2C)cc1OC	.	.	-7%	.	-4%	.
COc1cc(C(=O)OCC(=O)N2CCN(S(=O)(=O)c3ccc(C)cc3C)CC2)c([N+](=O)[O-])cc1OC	4%	.	?	0	21µM*	3%
NC(=O)c1nsc(C(=O)N(CC(=O)NC2CCCC2)c2cccc(C(F)(F)F)c2)c1N	15µM*	-14%	-17%	-13	?	?
CCCn1c(=O)c2ccccc2n2c(SCCOc3ccccc3)nnc12	-7%	11%	-28%	-3	-13%	-1%
CC[C@@H]1[C@H]2CCCC(=O)N3CC[C@@H](C[C@@H]1Nc1ccccc1)[C@@H]23	-6%	?	?	37	18µM*	-7%
COc1cccc(CNC(=O)C(C)n2ncn3cccc3c2=O)c1OC (centres undefined)	.	.	-3%	.	-10%	.
SMILES	MCF10A rerep	BCR signal inh	TDP1 cell CPT	IL1B secr inh	TDP1 cell noCPT	SW480 rerep
CCCSC(=S)c1c(C)[nH]n(-c2ccccc2)c1=O	17%	?	21µM*	-10	16µM*	?
Cc1nn(CC(=O)N2CCN(c3ccccc3F)CC2)c(=O)c2cccn12	.	.	3%	.	-16%	.
COc1ccc(NC(=O)C2(C)CCN2Cc2ccc(SC)cc2)cc1OC (centres undefined)	.	.	16µM*	-18	?	.
CCCC(=O)Nc1cccc(OCc2cc(=O)n3cccc(C)c3n2)c1	.	.	-23%	.	-27%	.
Cc1c(CNCCCc2ccccc2)c(C(=O)O)c(C)n1Cc1ccc(Cl)cc1	.	.	?	.	21µM*	.
COc1cc(C(=O)O/N=C2\CCCc3c2ccc(OC)c3[N+](=O)[O-])cc(OC)c1OC	-12%	-25%	10µM*	-4	3.3µM*	2%
CC(=O)c1cccc(-c2ccnc3c2CC(C(=O)Nc2cccc(N(C)C)c2)O3)c1 (centres undefined)	.	.	?	-12	?	.
O=C1[C@H](Cc2ccccc2)NCCCC[C@H](c2ccc(Cl)cc2)N1Cc1ccccc1	?	.	?	-14	16µM*!	-4%
CC1CN(C(=O)CCc2ccccc2)C(C)CN1C(=O)CCc1ccccc1 (centres undefined)	1%	10%	?	-3	23µM*	-4%
COc1cccc(NC(=O)c2oc3ccccc3c2NC(=O)C2CCCCC2)c1	.	.	?	.	16µM*	.
CCOC(=O)c1c2c(n(Cc3ccccc3)c1C)C(=O)C(=O)c1ccccc1-2	3.3µM*	.	0.58µM*	-100*	1.2µM*	4.1µM*
CCOc1ccccc1C1CC(=O)Nc2cc(OC)c(OC)cc21 (centres undefined)	7%	-10%	?	46	?	-4%
Cn1nccc1C(=O)N1CCc2c([nH]c3ccccc23)C1c1ccc(F)cc1 (centres undefined)	?	?	-14%	-12	-7%	-10%
CCCCNC(=O)c1sc(=S)n2c1[nH]c(=O)c1ccccc12	?	7%	-25%	-4	?	-9%
COc1ccc(CCNC(=O)/C(C#N)=C/c2cccc(OCc3ccccc3)c2)cc1OC	?	?	?	?	18µM*	?
CCN1CCN(Cc2c(O)ccc3c2O/C(=C\c2ccccc2)C3=O)CC1	-5%	6%	-23%	-5	-18%	8%
